# Results filed as inconclusive are left out. Entries that show only a call come without a potency. Activity calls are given as the source filed them. Calls follow the shape of the dose curve; as a rule, active = well fitted curve in the direction sought with a large enough effect; inconclusive = small, poorly fitted or top-dose-only effect, or another doubt; inactive = no such curve, though single readings can be large; an effect the other way counts as inactive or inconclusive.
# Target: Calcium and integrin-binding protein 1 (Homo sapiens) (UniProt Q99828)
# Test: Confirmatory qHTS for Identification of Calcium Integrin Binding Protein 1 (CIB1) Competitor (AID 1508617); also: nearly all actives have a fitted effect of over 65% in size; also: potency is read from the fitted curve at half-maximal effect
# Settings: CIB1 binding competition assay, biochemical qHTS; series mostly up to 114 µM
# Method in brief: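 Binding competition between test compounds and fluorescent alphaIIb peptide for 1 uM CIB1-GST is monitored by FP at 480/540 nm. Final compound range is up to 114 uM; unlabeled peptide serves as reference competitor.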
# Chain of Calcium and integrin-binding protein 1 (Homo sapiens) (Q99828 whole entry, looked up): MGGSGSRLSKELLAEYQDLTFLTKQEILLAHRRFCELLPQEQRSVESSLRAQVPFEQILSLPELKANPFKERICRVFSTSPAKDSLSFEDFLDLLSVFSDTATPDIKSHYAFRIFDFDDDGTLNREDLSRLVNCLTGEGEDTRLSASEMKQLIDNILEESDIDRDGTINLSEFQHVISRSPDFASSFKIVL
row,SMILES,Potency
1,Cc1coc2c1C(=O)C(=O)c1c-2ccc2c1CCCC2(C)C,39.8 µM (active)
2,CC(=O)Nc1sc2c(c1-c1nc3ccccc3s1)CNC2,inactive
3,Cn1cc(-c2[nH]c3cc(NC(=O)[C@H](N)C4CCCCC4)cc4c3c2C=NNC4=O)cn1,50.1 µM (active)

# Target: Calcium and integrin-binding protein 1 (Homo sapiens) (UniProt Q99828)
# Test: Primary qHTS for Identification of Calcium Integrin Binding Protein 1 (CIB1) Competitor (AID 1508620);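 also: GST tagged CIB1 binding a fluorescein labelled alphaIIb integrin peptide tracer; top concentration of the series differs between compounds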
# Settings: CIB1-GST / FITC-alphaIIb peptide fluorescence polarization; series mostly up to 57.7 µM
# Method in brief: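 Fluorescence polarization competition: GST-tagged CIB1 (1 uM final) preincubated with compound 15 min at room temperature, then FITC-labelled alphaIIb peptide (100 nM final) added. After 15 min at room temperature, polarization read at Ex 480/Em 540.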
row,SMILES,outcome
1,COc1cc2c(Oc3ccc(-c4cnc(Nc5ccc(F)cc5)n(C)c4=O)cc3F)ccnc2cc1OCCCN1CCOCC1,inactive
2,Cc1coc2c1C(=O)C(=O)c1c-2ccc2c1CCCC2(C)C,inactive
3,O=C(Cc1ccc(-c2ccc(OCCN3CCOCC3)cc2)cn1)NCc1ccccc1,inactive
4,CC(=O)Nc1nc(C)c(-c2ccc(Cl)c(S(=O)(=O)NCCO)c2)s1,inactive
5,CC(C)c1cc(C(=O)N2Cc3ccc(CN4CCN(C)CC4)cc3C2)c(O)cc1O,inactive
6,NC(=O)Nc1cc(-c2cccc(F)c2)sc1C(=O)N[C@H]1CCCNC1,inactive
7,Cc1nc(N)ncc1-c1nc(N2CCOCC2)c2sc(C(C)(C)O)cc2n1,inactive
8,COc1ccc(-c2cc3c(C)nc(N)nc3n(C3CCC(OCCO)CC3)c2=O)cn1 (configuration not stated),inactive
9,CCCCOc1c(C(=O)c2c(F)cc(C)cc2F)cnc2n[nH]cc12,inactive
10,c1ccc2c(CCNc3ccc(Nc4ccncc4)cc3)c[nH]c2c1,inactive
11,Cc1c(CN2CCN(S(C)(=O)=O)CC2)sc2c(N3CCOCC3)nc(-c3cnc(N)nc3)nc12,inactive
12,CN(C)Cc1c(C(=O)NCCOc2ccc(C(=O)NO)cc2)oc2ccccc12,inactive
13,CC1(C)CC(=O)c2c(C(F)(F)F)nn(-c3ccc(C(N)=O)c(NC4CCC(OC(=O)CN)CC4)c3)c2C1 (configuration not stated),inactive
14,COc1cccc2c(NCc3ccccc3)nc(-n3c(N)nc4ccccc43)nc12,inactive
15,Nc1ncnc2c1c(-c1cccc(OCc3ccccc3)c1)cn2C1CC(CN2CCCC2)C1 (configuration not stated),inactive
16,Nc1ccccc1NC(=O)c1ccc(CNC(=O)OCc2cccnc2)cc1,inactive
17,NC1(Cc2ccc(Cl)cc2)CCN(c2ncnc3[nH]ccc23)CC1,inactive
18,CC(=O)Nc1sc2c(c1-c1nc3ccccc3s1)CNC2,inactive
19,COc1c(OCCCN2CCOCC2)ccc2c3n(c(=NC(=O)c4cnc(N)nc4)nc12)CCN3,inactive
20,Nc1cc(C(F)(F)F)c(-c2cc(N3CCOCC3)nc(N3CCOCC3)n2)cn1,inactive

row,SMILES,outcome
1,COc1ccc(C(=O)CC2(O)C(=O)Nc3c(Cl)ccc(Cl)c32)cc1 (configuration not stated),inactive
2,CC(C)(O)c1cc2nc(-c3cnc(N)nc3)nc(N3CCOCC3)c2s1,inactive
3,Cc1cc(Nc2cc(N3CCN(C)CC3)nc(Sc3ccc(NC(=O)C4CC4)cc3)n2)n[nH]1,inactive
4,O=C(Nc1ncc(-c2cc(C(F)F)nn2-c2c(Cl)cccc2Cl)s1)C1CC1,inactive
5,CC1(O)CC(c2nc(-c3ccc4ccc(-c5ccccc5)nc4c3)c3c(N)nccn23)C1 (configuration not stated),inactive
6,COc1cc2c(NC3CCN(C(C)C)CC3)nc(C3CCCCC3)nc2cc1OCCCN1CCCC1,inactive
7,CNC(=O)c1ccccc1Nc1nc(Nc2ccc(N3CCOCC3)cc2OC)ncc1Cl,inactive
8,CCNC(=O)Nc1ccc2ncc(Nc3ccc(C)cc3)nc2n1,inactive
9,C[C@]1(CO)CN(c2cc(C(=O)Nc3ccc4c(c3)-c3c(c(C(N)=O)nn3-c3ccc(F)cc3)CC4)c(Cl)cn2)C[C@@]1(C)CO,inactive
10,COC(=O)Nc1ccc(-c2nc(N3CCOCC3)c3cnn(C4CCN(Cc5cccnc5)CC4)c3n2)cc1,inactive
11,CC(O)C1C(=O)N2C(C(=O)O)=C(SC3CNC(C(=O)N(C)C)C3)C(C)C12 (configuration not stated),inactive
12,COC(=O)Nc1nc2ccc(C(=O)c3ccc(F)cc3)cc2[nH]1,inactive
13,Cn1cc(-c2ccncc2)c(-c2ccc(OCc3ccc4ccccc4n3)cc2)n1,inactive
14,CCn1nnc2c(N3CCOCC3)nc(-c3ccc(NC(=O)Nc4ccc(C(=O)N5CCN(C)CC5)cc4)cc3)nc21,inactive
15,C=CC(=O)Nc1cccc(Oc2nc(Nc3ccc(N4CCN(C)CC4)cc3OC)ncc2Cl)c1,inactive
16,COc1cc2c(Nc3ccc(NC(=O)c4ccccc4)cc3)ncnc2cc1OCCCN1CCOCC1,inactive
17,Clc1cccc(-c2nnnn2Cc2cccnc2)c1Cl,inactive
18,CS(=O)(=O)c1ccc(-c2cnc(N)c(C(=O)Nc3ccccc3)n2)cc1,inactive
19,O=C(Nc1nc2cccc(-c3ccc(CN4CCS(=O)(=O)CC4)cc3)n2n1)C1CC1,inactive

# Source: PubChem BioAssay (NCATS)
